Assay in all cases: DAPPL (digital affinity profiling via proximity ligation, sequencing); 10 mM Tris-HCl pH 7.5, 50 mM NaCl, 1 mM DTT, 4% glycerol, room temperature, 30 min; GST-TFs on glutathione beads, 16-mer random dsDNA library, 0.1% formaldehyde crosslink after washing; high values mean tight binding
Conditions in all cases: protein: recombinant; tags: N-terminal GST; dsDNA, one strand shown

One assay concerns the target T1, ERF (Homo sapiens, UniProt P50548 1-548).
T1 sequence: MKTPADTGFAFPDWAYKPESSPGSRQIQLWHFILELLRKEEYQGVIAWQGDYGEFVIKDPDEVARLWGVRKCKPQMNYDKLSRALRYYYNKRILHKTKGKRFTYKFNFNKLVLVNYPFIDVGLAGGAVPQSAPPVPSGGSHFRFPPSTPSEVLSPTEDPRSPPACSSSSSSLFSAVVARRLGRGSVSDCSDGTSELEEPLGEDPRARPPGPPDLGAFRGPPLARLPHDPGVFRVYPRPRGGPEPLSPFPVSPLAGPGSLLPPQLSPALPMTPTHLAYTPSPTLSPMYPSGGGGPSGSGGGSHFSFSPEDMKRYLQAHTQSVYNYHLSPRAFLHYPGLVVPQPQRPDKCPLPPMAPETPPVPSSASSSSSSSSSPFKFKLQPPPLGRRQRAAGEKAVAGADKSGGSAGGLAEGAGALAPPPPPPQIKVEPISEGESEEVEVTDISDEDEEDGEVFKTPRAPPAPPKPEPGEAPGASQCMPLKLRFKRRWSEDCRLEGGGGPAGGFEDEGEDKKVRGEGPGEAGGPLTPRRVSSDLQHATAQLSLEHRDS
An outline of the steps:
(§1)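 Pools were built from human transcription factors expressed in yeast as GST fusions, captured on glutathione beads and DNA-barcoded, along with a tag-only sample. Incubation with 200 nmole of a 16-mer random double-stranded DNA library lasted 30 min at room temperature in Tris/NaCl/DTT/glycerol buffer, and was followed by washing, 0.1% formaldehyde crosslinking, proximity ligation, PCR amplification and Illumina NextSeq500 sequencing. Binding signal is the quotient of each hexamer's read frequency for a factor and its frequency for the tag-only sample.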

The next assay concerns the target T2, ETV3L (Homo sapiens, UniProt Q6ZN32 1-361).
T2 sequence: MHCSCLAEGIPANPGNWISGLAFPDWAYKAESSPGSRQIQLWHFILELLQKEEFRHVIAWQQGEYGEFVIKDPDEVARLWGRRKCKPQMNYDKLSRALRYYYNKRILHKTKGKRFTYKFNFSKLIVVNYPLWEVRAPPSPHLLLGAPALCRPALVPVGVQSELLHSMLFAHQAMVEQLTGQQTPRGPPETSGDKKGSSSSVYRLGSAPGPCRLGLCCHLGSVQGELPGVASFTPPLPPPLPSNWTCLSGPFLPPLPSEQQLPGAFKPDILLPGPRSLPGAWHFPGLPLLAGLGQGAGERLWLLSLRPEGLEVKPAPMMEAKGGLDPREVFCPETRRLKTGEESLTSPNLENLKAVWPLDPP
The essentials:
as §1

A further assay concerns the target T3, ETS2 (Homo sapiens, UniProt P15036 1-469).
T3 sequence: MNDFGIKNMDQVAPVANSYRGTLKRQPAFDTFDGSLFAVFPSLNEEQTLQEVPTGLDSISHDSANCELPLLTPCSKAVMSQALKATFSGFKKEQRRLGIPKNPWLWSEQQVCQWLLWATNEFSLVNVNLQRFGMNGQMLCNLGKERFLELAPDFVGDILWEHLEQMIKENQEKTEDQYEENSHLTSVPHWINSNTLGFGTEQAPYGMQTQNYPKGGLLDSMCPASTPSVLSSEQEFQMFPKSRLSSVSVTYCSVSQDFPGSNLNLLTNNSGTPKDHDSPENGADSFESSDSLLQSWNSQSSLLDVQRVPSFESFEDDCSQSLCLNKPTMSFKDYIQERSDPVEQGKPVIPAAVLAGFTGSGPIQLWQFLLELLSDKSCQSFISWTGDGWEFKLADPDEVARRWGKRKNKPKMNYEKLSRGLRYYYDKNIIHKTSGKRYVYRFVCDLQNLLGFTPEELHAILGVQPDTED
The essentials:
as §1

A further assay deals with T4, SPDEF (Homo sapiens, UniProt O95238 1-335).
T4 sequence: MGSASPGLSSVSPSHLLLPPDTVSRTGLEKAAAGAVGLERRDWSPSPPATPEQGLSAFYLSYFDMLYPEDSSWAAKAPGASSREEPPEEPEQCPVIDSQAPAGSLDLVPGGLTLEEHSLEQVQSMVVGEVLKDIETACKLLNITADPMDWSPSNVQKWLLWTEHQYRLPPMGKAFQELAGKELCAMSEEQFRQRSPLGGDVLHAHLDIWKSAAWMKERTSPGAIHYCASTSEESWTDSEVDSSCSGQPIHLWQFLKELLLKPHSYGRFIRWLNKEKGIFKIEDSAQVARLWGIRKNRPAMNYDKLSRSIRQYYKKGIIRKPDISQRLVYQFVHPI
The essentials:
as §1

The next assay addresses T5, ETV7 (Homo sapiens, UniProt Q9Y603 1-341).
T5 sequence: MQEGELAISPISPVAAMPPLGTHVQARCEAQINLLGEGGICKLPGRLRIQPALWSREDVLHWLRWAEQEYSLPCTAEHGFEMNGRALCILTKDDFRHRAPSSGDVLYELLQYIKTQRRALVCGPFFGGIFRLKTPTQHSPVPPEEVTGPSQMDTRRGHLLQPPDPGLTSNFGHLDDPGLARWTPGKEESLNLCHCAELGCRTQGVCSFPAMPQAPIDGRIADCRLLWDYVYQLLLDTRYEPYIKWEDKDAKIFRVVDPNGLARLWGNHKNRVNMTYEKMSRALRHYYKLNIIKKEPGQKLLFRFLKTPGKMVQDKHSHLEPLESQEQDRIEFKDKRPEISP
The essentials:
as §1

In a further assay the target is T6, ELF5 (Homo sapiens, UniProt Q9UKW6-2 1-255).
T6 sequence: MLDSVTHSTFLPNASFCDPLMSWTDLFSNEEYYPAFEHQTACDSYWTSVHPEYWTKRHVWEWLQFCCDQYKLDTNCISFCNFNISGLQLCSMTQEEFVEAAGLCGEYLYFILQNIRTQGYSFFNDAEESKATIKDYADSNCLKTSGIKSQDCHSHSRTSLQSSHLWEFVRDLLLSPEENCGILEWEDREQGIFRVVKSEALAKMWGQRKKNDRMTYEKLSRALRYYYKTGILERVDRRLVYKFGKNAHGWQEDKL
The essentials: as §1

The next assay deals with T7, ETV3 (Homo sapiens, UniProt P41162-2 1-143).
T7 sequence: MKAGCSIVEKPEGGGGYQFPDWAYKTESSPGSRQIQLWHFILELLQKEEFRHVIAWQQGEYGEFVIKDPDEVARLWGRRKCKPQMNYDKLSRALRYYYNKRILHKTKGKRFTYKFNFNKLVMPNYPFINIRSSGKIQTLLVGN
The essentials: as §1

In the next assay the target is ETV6 (Homo sapiens, UniProt P41212 1-452). The essentials:
as §1

ETV6, sequence (P41212 whole entry): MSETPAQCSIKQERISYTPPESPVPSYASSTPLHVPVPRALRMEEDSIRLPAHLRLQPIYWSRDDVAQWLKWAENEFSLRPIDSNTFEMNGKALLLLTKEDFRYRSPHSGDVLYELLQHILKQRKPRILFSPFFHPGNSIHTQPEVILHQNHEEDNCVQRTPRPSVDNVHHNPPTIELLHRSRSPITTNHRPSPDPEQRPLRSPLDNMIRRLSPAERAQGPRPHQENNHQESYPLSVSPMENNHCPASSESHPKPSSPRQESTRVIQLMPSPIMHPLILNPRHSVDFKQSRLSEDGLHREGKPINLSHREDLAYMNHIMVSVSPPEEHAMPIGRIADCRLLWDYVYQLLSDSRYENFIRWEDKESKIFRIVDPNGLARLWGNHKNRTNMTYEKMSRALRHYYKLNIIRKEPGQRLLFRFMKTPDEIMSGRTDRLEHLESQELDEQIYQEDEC

For the sequence TATGCC, the binding signal is 1.16 fold enrichment (6-mer frequency, TF over GST control) with ERF; 1.12 fold enrichment (6-mer frequency, TF over GST control) with ETV3L; 1.21 fold enrichment (6-mer frequency, TF over GST control) with ETS2; 1.23 fold enrichment (6-mer frequency, TF over GST control) with SPDEF; 1.19 fold enrichment (6-mer frequency, TF over GST control) with ETV7; 1.14 fold enrichment (6-mer frequency, TF over GST control) in the assay with ELF5. Further, the binding signal with ETV3 was 1.17 fold enrichment (6-mer frequency, TF over GST control); with ETV6 it was 1.22 fold enrichment (6-mer frequency, TF over GST control).
In the case of ATGTGG, the binding signal in the assay with ERF is 1.15 fold enrichment (6-mer frequency, TF over GST control); with ETV3L, 1.16 fold enrichment (6-mer frequency, TF over GST control); with ETS2, 1.18 fold enrichment (6-mer frequency, TF over GST control); in the assay with SPDEF it was 1.05 fold enrichment (6-mer frequency, TF over GST control); with ETV7, 1.08 fold enrichment (6-mer frequency, TF over GST control); with ELF5 it was 1.15 fold enrichment (6-mer frequency, TF over GST control). Further, the binding signal is 1.19 fold enrichment (6-mer frequency, TF over GST control) with ETV3 and 1.2 fold enrichment (6-mer frequency, TF over GST control) in the assay with ETV6.
Regarding ACGGAA, the binding signal with ERF was 1.53 fold enrichment (6-mer frequency, TF over GST control); with ETV3L, 1.73 fold enrichment (6-mer frequency, TF over GST control); with ETS2 it was 1.86 fold enrichment (6-mer frequency, TF over GST control); with SPDEF, 1.78 fold enrichment (6-mer frequency, TF over GST control); with ETV7 it was 1.57 fold enrichment (6-mer frequency, TF over GST control); with ELF5, 2.24 fold enrichment (6-mer frequency, TF over GST control). Moreover, the binding signal with ETV3 was 1.93 fold enrichment (6-mer frequency, TF over GST control); with ETV6 it was 2.14 fold enrichment (6-mer frequency, TF over GST control).
With AAGCAC, the binding signal with ERF is 1.19 fold enrichment (6-mer frequency, TF over GST control); in the assay with ETV3L it was 1.2 fold enrichment (6-mer frequency, TF over GST control); with ETS2, 1.17 fold enrichment (6-mer frequency, TF over GST control); with SPDEF it was 1.29 fold enrichment (6-mer frequency, TF over GST control); in the assay with ETV7, 1.3 fold enrichment (6-mer frequency, TF over GST control); with ELF5 it was 1.28 fold enrichment (6-mer frequency, TF over GST control). Further, the binding signal in the assay with ETV3 was 1.19 fold enrichment (6-mer frequency, TF over GST control); with ETV6 it was 1.28 fold enrichment (6-mer frequency, TF over GST control).
Regarding CGCTAC, the binding signal with ERF was 1.24 fold enrichment (6-mer frequency, TF over GST control); with ETV3L it was 1.17 fold enrichment (6-mer frequency, TF over GST control); in the assay with ETS2, 1.24 fold enrichment (6-mer frequency, TF over GST control); with SPDEF, 1.21 fold enrichment (6-mer frequency, TF over GST control); with ETV7, 1.2 fold enrichment (6-mer frequency, TF over GST control); with ELF5, 1.16 fold enrichment (6-mer frequency, TF over GST control). For the same sequence, the binding signal in the assay with ETV3 is 1.16 fold enrichment (6-mer frequency, TF over GST control); in the assay with ETV6, 1.27 fold enrichment (6-mer frequency, TF over GST control).
Take AATCAG: the binding signal in the assay with ERF was 1.05 fold enrichment (6-mer frequency, TF over GST control); in the assay with ETV3L, 1.15 fold enrichment (6-mer frequency, TF over GST control); in the assay with ETS2 it was 1.08 fold enrichment (6-mer frequency, TF over GST control); with SPDEF, 1.01 fold enrichment (6-mer frequency, TF over GST control); with ETV7 it was 1.12 fold enrichment (6-mer frequency, TF over GST control); with ELF5, 1.04 fold enrichment (6-mer frequency, TF over GST control). In addition, the binding signal with ETV3 is 1.07 fold enrichment (6-mer frequency, TF over GST control); with ETV6, 1.14 fold enrichment (6-mer frequency, TF over GST control).
ATGATT: the binding signal was 1.18 fold enrichment (6-mer frequency, TF over GST control) with ERF; 1.24 fold enrichment (6-mer frequency, TF over GST control) with ETV3L; 1.18 fold enrichment (6-mer frequency, TF over GST control) with ETS2; 1.15 fold enrichment (6-mer frequency, TF over GST control) in the assay with SPDEF; 1.17 fold enrichment (6-mer frequency, TF over GST control) with ETV7; 1.14 fold enrichment (6-mer frequency, TF over GST control) with ELF5. Further, the binding signal in the assay with ETV3 was 1.3 fold enrichment (6-mer frequency, TF over GST control); with ETV6, 1.19 fold enrichment (6-mer frequency, TF over GST control).
Consider CCATCC, for which the binding signal with ERF is 1.12 fold enrichment (6-mer frequency, TF over GST control); with ETV3L it was 1.31 fold enrichment (6-mer frequency, TF over GST control); with ETS2 it was 1.23 fold enrichment (6-mer frequency, TF over GST control); with SPDEF, 1.56 fold enrichment (6-mer frequency, TF over GST control); with ETV7 it was 1.24 fold enrichment (6-mer frequency, TF over GST control); with ELF5 it was 1.3 fold enrichment (6-mer frequency, TF over GST control). Also, the binding signal with ETV3 is 1.27 fold enrichment (6-mer frequency, TF over GST control); in the assay with ETV6, 1.2 fold enrichment (6-mer frequency, TF over GST control).

(Values after publication PMC7862700, “An all-to-all approach to the identification of sequence-specific readers for epigenetic DNA modifications on cytosine”.)
